Compounds with a hit are over-represented: about 19% of the library has one in this group of screens.
SW480 rereplic = induces DNA re-replication in SW480 colon adenocarcinoma cells; SW480 DNA re-replication, Hoechst DNA content imaging, 48 h; Potency, µM (series often up to 46.1 µM), most hits filed as activators; hit rate 1.8% among 340,000; AID 624297; further: nearly all actives have a fitted effect of over 55% in size
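250 cells/well; 23 nL cpd via pin tool; 48 hr, 37 C, 5% CO2; Hoechst 40 min; imager read of total nuclear intensity, ex 405/em 500-530 nm.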
IL-1B inflam inh = inflammasome signaling inhibition, IL-1 beta readout; activity change, % at 57.5 µM; THP-1 LPS/ATP IL-1B secretion, AlphaLISA, 16 h; stronger effect = lower value; AID 743279; hit rate 4.7% among 360,000; in the data active means activity change below about -50%; inconclusive means mostly about -30% to -49%
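THP-1 cells pretreated 1 hr with compounds (up to 57.5 uM final), then stimulated with LPS (250 ng/mL final) plus ATP (1.25 mM final); secreted IL-1B measured by AlphaLISA after 16 hr, decreased signal indicating inhibition.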
MCF10A rereplic = inducers of DNA re-replication in MCF 10A breast cells | hit rate 2.9% among 350,000 | Potency, µM (series often up to 46.1 µM), actives largely listed as activators | AID 624296 | MCF 10A DNA re-replication, Hoechst nuclear intensity, 48 h; further: nearly all actives have a fitted effect of over 50% in size
DT40 TDP1 CPT = growth inhibition of DT40 Tdp1-/-;hTDP1 cells with camptothecin (screen for TDP1 inhibitors); Potency, µM (titrated, usually from 46.2 µM), most hits filed as inhibitors; chicken DT40 Tdp1-/-;hTDP1 cells + 20 nM CPT, ATP luminescence, 48 h; hit rate 12% among 420,000; AID 686979; further: nearly all actives have a fitted effect of over 55% in size
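Chicken DT40 Tdp1-/- cells stably complemented with human TDP1 were seeded at 400 cells/well in medium containing 20 nM camptothecin, exposed to pin-transferred compounds, and grown at 37 °C for at least 48 hr. Viability was read as ATP luminescence.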
Chronic BCR inh = blocks chronic active B-cell receptor signaling | ABC-DLBCL IkBa-CBG/CBR reporter, luminescence ratio, 4 h | Potency, µM (titrated, usually from 46.1 µM), most hits filed as inhibitors | hit rate 0.05% among 340,000 | AID 493014; active means well fitted inhibition curve with a large enough effect in the signal ratio, with a control signal flat, not every such curve was filed as active; inconclusive means small, poorly fitted or top-dose-only effect, or effect the other way, or a change in a side signal; the % refers to the signal ratio
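Doxycycline induced both beetle luciferases in TMD8 lymphoma cells; IKK-driven degradation limits the IkappaBalpha-fused green signal, while red luminescence normalises for cell number and nonspecific effects. Compounds tested up to 46 uM, 4 hrs.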
DT40 TDP1 no CPT = qHTS for Inhibitors of human tyrosyl-DNA phosphodiesterase 1 (TDP1): qHTS in cells in absence of CPT; DT40 Tdp1-/- hTDP1 cells, no CPT, ATP luminescence, 48 h; Potency, µM (series often up to 46.2 µM), usual class: inhibitors; hit rate 15% among 420,000; further: nearly all actives have a fitted effect of over 55% in size
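Growth of hTDP1-complemented DT40 Tdp1-knockout cells is measured by ATP luminescence after at least 48 hr compound exposure at 37 °C, with DMSO substituting for the 20 nM CPT used in the parallel screen.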
Numbers stand for hits; 0 = inactive; ? = inconclusive; - = no result shown; [ ] = another dose, or the depositor's remark. Unless noted, the call rests on the fitted dose curve; in most records, active means well fitted curve in the direction sought with a large enough effect; inconclusive means small, poorly fitted or top-dose-only effect, or another doubt; inactive means no such curve, though single readings can be large; an effect the other way counts as inactive or inconclusive.

SMILES	SW480 rereplic	IL-1B inflam inh	MCF10A rereplic	DT40 TDP1 CPT	Chronic BCR inh	DT40 TDP1 no CPT
O=C(CCCN1C(=O)C2CCCCN2C1=O)N1CCN(c2ccc([N+](=O)[O-])cc2)CC1 (stereo not drawn)	0	0	0	?	0	23µM
CN(C)C(=O)COC(=O)/C=C/c1ccccc1[N+](=O)[O-]	0	?	0	0	0	0
COc1ccc(CCNC(=O)CN(c2ccccc2OC)S(=O)(=O)c2ccc(C)cc2)cc1	?	-51	0	21µM	?	23µM
Cc1cccc(CSc2ncc(Cl)c(C(=O)Nc3sc4c(c3C(N)=O)CCCC4)n2)c1	-	-	-	23µM	-	8.2µM
O=C1CC(N2CCOCC2)C(=O)N1Cc1ccc(N2CCCC2=O)cc1 (stereo not drawn)	0	0	0	0	0	0
COCC(=O)N/N=C\c1ccc(OC/C=C/c2ccccc2)c(OC)c1	?	0	?	?	?	?
Cc1ccc(-c2nc3cc(C)c(Br)c(C)n3c2Cc2ccsc2)cc1	-	0	-	5.17µM	-	7.31µM
Cc1ccc(Cl)cc1NC(=O)c1cc2ccccc2cc1O	?	-90	7.3µM	2.6µM	?	2.9µM
COC(=O)C1(Cc2cc(-c3ccc([N+](=O)[O-])cc3)no2)CCN(C(=O)OC(C)(C)C)CC1	0	0	?	?	0	21µM
CCOC(=O)C1=C(C)NC(=S)NC1c1ccc(OCC(=O)N2CCCCC2)cc1 (stereo not drawn)	0	0	0	0	0	0
O=C(Cn1cnc2ccccc21)OCC(=O)N1CCCCC1	0	0	0	0	0	0
COc1ccc(Nc2ncnc3onc(C)c23)cc1Cl	-	-	-	0	-	?
Cc1ccccc1N=C1Nc2ccccc2N[C@]12C[C@H]1CCC(=O)N3CC[C@@H](C2)[C@@H]13	0	0	0	0	-	0
COC(=O)CSc1nnc2n1C(C)(C)Cc1ccccc1-2	0	0	0	0	0	0
CN(Cc1ccc(OC(F)F)cc1)C(=O)c1cccc(S(=O)(=O)N2CCN(Cc3ccccc3)CC2)c1	0	-59.8	0	9.2µM	-	8.2µM
COC(=O)c1cccc(NC(=O)/C=C/c2ccc([N+](=O)[O-])cc2)c1	0	0	0	0	?	?
O=C(NNC(=S)NC(=O)c1ccc(F)cc1)c1ccncc1	0	0	0	18.4µM	0	23.1µM
Cc1c(C(=O)Nc2ccc(F)cc2F)oc2ccc3c(c12)C(=O)CC(C)(C)O3	-	-	-	0	-	0
CCN1CCN(S(=O)(=O)c2ccc(Cl)c(C(=O)N(C)C(c3ccccc3)c3ccccc3)c2)CC1	0	-75	0	?	0	?
CCOc1ccccc1NC(=O)CSc1nc(-c2cccs2)cc(C(F)(F)F)n1	-	-	-	0	-	0
O=C(CCOc1ccccc1)NNC(=O)c1ccccc1	0	0	0	0	0	0
Cc1cc(C)c(NC(=O)CN2C(=O)CCSc3ccc(S(=O)(=O)N4CCCC4)cc32)c(C)c1	-	-	-	0	-	0
O=C(c1ccco1)N1CCN(c2ncnc3c2cnn3-c2ccccc2)CC1	0	0	?	?	?	29µM
N#Cc1ccc(Oc2nc(Nc3ccc(F)cc3)nc(N3CCCC3)n2)cc1	0	0	0	?	?	?
CCCS(=O)(=O)NC(=O)C1(C)CCN(C(=O)Cc2ccc(OC)cc2)C1 (stereo not drawn)	-	0	-	0	-	0
SMILES	SW480 rereplic	IL-1B inflam inh	MCF10A rereplic	DT40 TDP1 CPT	Chronic BCR inh	DT40 TDP1 no CPT
COc1cccc(/C=C/C(=O)Oc2ccc(C(=O)c3ccc(F)cc3)cc2)c1	0	0	0	?	0	0
CSc1nc2sc3c(c2c(=O)n1-c1ccccc1C)CCCC3	-	-	-	23.1µM	?	16.4µM
CCCNC(=O)c1cc(S(=O)(=O)N2CCc3ccccc32)cn1C	0	0	0	23µM	0	18µM
Nc1nnc(-c2ccc([N+](=O)[O-])o2)s1	?	0	?	18µM	-	9.2µM
CCOC(=O)c1cc2n(n1)C(C(F)(F)F)CC(C)N2 (stereo not drawn)	0	0	?	0	?	0
Cc1ccc(NC(=O)N2CCN(C)c3ncccc32)cc1C	-	-	-	0	-	0
CC(C)(C)OC(=O)N[C@@H](Cc1ccccc1)c1nnc(SCC(N)=O)o1	0	0	0	0	0	0
C(=N\Nc1nc2ccccc2[nH]1)/c1cccs1	0	-71	0	?	?	?
CC12CCC(C(=O)Nc3ccncc3)(CC1O)C2(C)C (stereo not drawn)	0	0	0	0	0	0
CCOC(=O)N=S(N)(=O)c1ccccc1 (stereo not drawn)	0	0	0	0	-	0
CCCCc1nc(SCC(=O)N2CCCC2)c2c(=O)n(C)c(=O)n(C)c2n1	0	0	0	0	?	?
COc1ccccc1N(CC(=O)Nc1ccc2c(c1)OCO2)S(=O)(=O)c1ccc(C)cc1	-	-	-	23µM	-	8.2µM
Cc1ccc(Cl)cc1NC(=O)C(C)n1nc(-c2ccccc2)ccc1=O (stereo not drawn)	-	-	-	?	-	0
CCOC(=O)c1c(NC(=O)c2cc3n(n2)C(C(F)(F)F)CC(c2cccs2)N3)sc(C)c1C (stereo not drawn)	?	0	0	5.2µM	0	6.5µM
COc1ccccc1CCNC(=O)c1ccc2c(c1)c(C)c(C)n2C	-	-	-	7.3µM	-	7.3µM
c1ccc(CCNc2nc(-c3ccccn3)nc3ccccc23)cc1	?	-101	0	3.3µM	0	2.9µM
O=C(N/N=C/c1ccccc1)c1ccc2c(c1)OCO2	0	0	0	0	?	0
O=C(CNc1cccc(S(=O)(=O)N2CCOCC2)c1)Nc1ccc(C(F)(F)F)cc1	0	?	0	?	0	16µM
COc1ccccc1OCC(=O)Nc1oc(-c2ccccc2)c(-c2ccccc2)c1C#N	0	0	?	0	?	0
NC(=O)CSc1nnc(CSc2ncccn2)n1-c1ccccc1	0	0	0	0	0	0
COc1cccc(/C=C/C(=O)OCC(=O)Nc2nnc(-c3ccccc3)o2)c1	0	0	0	0	?	0
COc1ccc(-c2cccc(NS(=O)(=O)c3ccc(NC(C)=O)cc3)c2)nn1	-	-	-	18µM	-	15µM
COc1ccccc1C(=O)Nc1sc(Nc2ccccc2)nc1C(N)=O	-	-	-	12µM	-	6.5µM
COCCNC(=O)c1c(N)n(-c2ccccc2)c2nc3ccccc3nc12	21µM	?	?	0	0	0
COc1ccc(/C=N/NC(=S)Nc2ccccc2[N+](=O)[O-])cc1O	?	0	?	6.5µM	?	4.6µM

Bioassay records from PubChem BioAssay.
